Consider 39 compounds from PubChem BioAssay AID1259240 (Keith Lab, Institute of Cancer Science, University of …, 2017).

The source made the active and inactive calls. Cut-off read from the data, not from the text of the source: active = fold change mostly below about -2 (no sharp cut-off); inactive = mostly above about -1.8.

This experiment in a line: TERT promoter activity modulators, primary screen, cell-based, luciferase reporter, human (AID 1259240). To be noted: A2780 TERT promoter luciferase reporter, 16 h; at 20 µM, fold versus average of vehicle-only wells. In general terms: A reporter such as luciferase makes a cellular process visible.
`COc1ccc(Br)cc1/C=c1\sc2nc(-c3ccco3)nn2c1=O`: the fold change was 1.22 (inactive).
With `O=c1[nH]c(CN2CCN(CCO)CC2)nc2ccccc12`, the outcome was inactive.
Turning to `Cc1cc(NC(=O)CSc2nnc(Cn3c(=O)sc4ccccc43)n2-c2ccccc2)no1`, the fold change was 1.22 (inactive).
On the same count and under the same terms, the value for `COc1ccc(NC(=O)Nc2ccc3snnc3c2)cc1OC` was 1.08 (inactive); that for `CCc1nc2ccccc2n1CC(O)COc1cccc(OC)c1` (centres undefined) was 1.45 (inactive).
For the compound `O=C(CSc1c2c(nc3cc(Cl)ccc13)CCCC2)Nc1nccs1`, the fold change was -3.17 (active).
The same measure, in the same setting: the value for `O=C(NCc1ccc(Cl)cc1)Nc1ccc2snnc2c1` was -1.36 (inactive).
Turning to `Cc1ccc(N2CC(O)=C(c3nc4ccccc4c(=O)[nH]3)C2=N)cc1C`, the compound was classed as inactive.
For `CCOC(=O)Cn1c(=O)oc2cc(S(=O)(=O)NCCC(C)C)ccc21`, the fold change is -1 (inactive).
With `CCOc1cc(C2NC(=O)c3n[nH]c(C)c32)ccc1O` (centres undefined), the fold change is 1.27 (inactive).
On the same count and under the same terms, the result for `COc1ccc2c(c1)OC13CCCCC1C2C(C(=O)c1ccccc1)C(=O)N3` (centres undefined) reads -2.84 (active).
For the compound `CCOC(=O)C1=C(CS(=O)(=O)c2ccc(C)cc2)NC(=O)NC1c1ccccc1` (centres undefined), the fold change is 1.64 (inactive).
Still for that read-out and setting: the value for `COc1nc(NC(C)(C)C)nc(Oc2ccc(=O)[nH]n2)n1` was 2 (active); that for `Cc1noc(C(=O)NCC(C)C)c1Cl` was -1.74 (inactive).
Still for that read-out and setting: the result for `COCCN1C(=O)C(=O)/C(=C(\O)c2ccc(C)cc2)C12C(=O)N(C)c1ccccc12` (centres undefined) reads -1.06 (inactive).
Take `COc1cc(-c2nc3cnccn3c2NC2CCCCC2)ccc1O`: the call was inactive.
As to `CS(=O)(=O)Nc1ccc(Cl)c2cccnc12`, the fold change is -2.8 (active).
The same measure, in the same setting: the value for `CN(C)CCN1C(=O)C(=O)/C(=C(\O)c2ccc(F)cc2)C12C(=O)N(C)c1ccccc12` (centres undefined) was -1.34 (inactive).
Take `N#Cc1cn(CC(=O)NCCc2c[nH]c3ccccc23)c2ccccc12`: the fold change is -1.14 (inactive).
On the same count and under the same terms, the result for `CC1(C)CC2CC(C)(CN2C(=O)CSc2nc(-c3ccco3)cc(C(F)(F)F)n2)C1` (centres undefined) reads -1.47 (inactive).
Same read-out and setting: the result for `CN(C(=O)c1ccc2c(=O)n3c(nc2c1)CCCCC3)c1ccc(F)cc1` reads -1.12 (inactive); that for `NCCn1c(-c2cccnc2)n[nH]c1=S`, -1.19 (inactive); that for `Cn1c(-c2ccc(N)cc2)nc2cc(N)ccc21`, -1.51 (inactive).
As for `CCOC(=O)C1=C(CS(=O)(=O)c2ccc(F)c(C)c2)NC(=O)NC1c1cc(OC)ccc1OC` (centres undefined), the fold change was 1.23 (inactive).
Take `O=C(CSc1nnc(Cc2cc(=O)[nH]c(=O)[nH]2)n1-c1ccc(Cl)cc1)c1ccccc1`: the fold change was -1.09 (inactive).
Turning to `Cn1c2ccccc2c2cnn(CC(=O)N3CCN(c4ccccn4)CC3)c(=O)c21`, the fold change is -1.1 (inactive).
Still for that read-out and setting: the result for `CCn1c(NCc2ccc(Cl)cc2)nc2ccccc21` reads 1.05 (inactive); that for `CC(=O)c1cc2c(cc1NC(=O)c1cc(C)nn1-c1ccccc1)OCO2`, -1.17 (inactive).
With `CCc1ccc2c(c1)c1n[nH]c(=S)nc1n2CC`, the fold change was 1.17 (inactive).
Still for that read-out and setting: the result for `CCc1nccn1S(=O)(=O)c1ccc(OC)c(OC)c1` reads -2.54 (active).
The same measure, in the same setting: the value for `CC(C)OCCCNC(=O)c1ccc(NC2=NC3CS(=O)(=O)CC3S2)cc1` (centres undefined) was 1.22 (inactive); that for `Cc1ccc(-c2cc(C(F)F)n3ncc(C(=O)NCc4cccnc4)c3n2)cc1` was -1.5 (inactive); that for `Nc1cc(-c2ccccc2)nn1S(=O)(=O)c1ccc(Br)cc1` was 1.63 (inactive).
Still for that read-out and setting: the value for `COc1ccc2[nH]cc(S(=O)(=O)c3ccc(C)cc3)c(=O)c2c1` was 1.08 (inactive); that for `CCN1C(=O)N/C(=C/c2cn(CC(=O)Nc3ccc(Cl)cc3)c3ccccc23)C1=O` was -1.87 (inactive).
In the case of `Cc1ccc(C(C)C)cc1OCC(O)Cn1cnc2ccccc21` (centres undefined), the fold change was -1.17 (inactive).
Consider `CCOC(=O)c1nn(-c2ccc(Cl)cc2)c(=O)c2c(NC(=O)C3CC3)scc12`, for which the fold change is -1.1 (inactive).
Turning to `O=C(CN1C(=O)COc2ccc(S(=O)(=O)N3CCOCC3)cc21)N1CCC2(CC1)OCCO2`, the fold change was 1.48 (inactive).
Still for that read-out and setting: the value for `CN1C(C(=O)c2ccccc2)=C(OC(=O)c2ccc(F)cc2)c2ccccc2S1(=O)=O` was 1.16 (inactive).
